This note sets out measurements from ChEMBL document CHEMBL4513216, “Probing the Open Global Health Chemical Diversity Library for Multistage-Active Starting Points for Next-Generation Antimalarials” (ACS Infect Dis, 2020).

The structures appear in SMILES notation. Screen size: about 69,000 compounds; about 8,600 (12%) showed an effect of 50% or more. The sample as a whole holds a higher share of strong results than the screen did.

This test has as its system Plasmodium berghei. As to the kind of experiment: Screen against P. berghei liver stage (PbLuc), transformed with Luciferase, at 10uM. As to conditions: tested at 10 uM. In kind it is functional, HepG2.
Consider `COCCNC(=O)Cn1c(-c2ccc(F)cc2)nc(C)c(CCO)c1=O`, for which the INHIBITION is reported as -20.7%. For the compound `c1ccc2c(NC3CCc4ncnn4C3)ncnc2c1` (stereo not given), the INHIBITION is on record as 63.8%. The value for `CCc1ccc(-n2nnc(C(=O)O)c2-c2ccncc2)cc1` was 6%; that for `Cc1c(C(=O)O)oc2ccc(I)cc12` was 26.3%. Consider `CCn1ccc(C(=O)Nc2ccc3c(c2)C(C)(C)C(=O)N3C)n1`, for which the INHIBITION was 40%. Regarding `CN(Cc1cnn(-c2ccccc2)n1)CC1CCCN1c1cccnn1` (stereo not given), the INHIBITION is listed as 58.3%. The value for `CC(=O)N1CCC(NC(=O)N2CCN(c3cnccn3)CC2)CC1` was 48.2%; that for `COc1cc(N2CCc3ncnc(-c4ccncc4)c3CC2)ncn1` was 33%. In the case of `Cc1csc2c(=O)n3c(nc12)CCN(C(=O)c1ccccn1)CC3`, the INHIBITION was determined as 35.2%. With `CC(=O)N1CCCC(C(=O)NCCOc2cc(C)cc(C)c2)C1` (stereo not given), the INHIBITION was found to be -33.7%. The result for `Cc1nc(N(C)C)nc(NCCc2c[nH]cn2)c1C` reads -38%; that for `Cn1cc(CNC2CCC(O)CC2)c(-c2cc3ccccc3o2)n1` (stereo not given), 72.1%. The result for `O=C1[C@H]2CN(CC3CC3)C[C@H]2CN1Cc1cccc(F)c1` reads 39.8%; that for `O=C(c1cccnc1)N1CCOC2(COCCN(c3cncnc3)C2)C1` (stereo not given), -2.41%.

Take `CC(=O)N1CCC(Cc2cccc(-c3c(C)noc3C)n2)C1` (stereo not given): the INHIBITION stood at 8.53%. The result for `CC(NC(=O)C1CCCC1)c1nncn1C(C)C` (stereo not given) reads 52.2%; that for `CC(C)Oc1ccccc1C1CC(=O)Nc2c1cnn2C` (stereo not given), -31.6%. As for `CC(C)N(Cc1ccccc1)Cc1nnsc1Cl`, the INHIBITION is reported as -37.8%. The value for `Cc1nc(Nc2nnc(C)s2)cc(C2CCCN2C2CCCC2)n1` (stereo not given) was 28%; that for `Cc1ccc(C(=O)N2CCc3c(CNc4ncccn4)cncc3C2)o1` was -66.6%; that for `CNc1cc(C2CN(C(=O)c3ccccc3)CCO2)nc(C)n1` (stereo not given) was 23.9%. The result for `CS(=O)(=O)N1C[C@H]2CC[C@@H](C1)N(C(=O)Cn1ccc3ccccc31)C2` reads -7.98%; that for `O=C(CCOc1ccccc1)N1CCC(Nc2cccnn2)CC1`, 50.4%. The result for `CNC(=O)N1CCc2cc(C(=O)N(C)C)c(NCC3CC3)nc2CC1` reads -25%.

Turning to `CC(C)n1c(C(=O)N2CCCC2)nc2c1CCN(c1ncccn1)C2`, the INHIBITION is on record as 33.4%.

For the compound `Cc1nc(CN2CCOCC3(CCN(c4cccnc4)CC3)C2)cs1`, the INHIBITION is recorded as 14.4%. For the compound `CC(C)NC(=O)C1CCC2(CCN(c3ncccn3)CC2)CO1` (stereo not given), the INHIBITION was determined as 15.7%. With `CN(CC1(CO)CCCC1)[C@@H]1c2ccccc2C2(CCNCC2)[C@H]1O`, the INHIBITION was found to be 2.18%.

Consider `CC(C)(C)NC(=O)c1nn(C2CCS(=O)(=O)C2)c2c1CCCC2` (stereo not given), for which the INHIBITION is listed as 28.4%. The value for `CN(C)c1ncc(-c2ccc(NC(=O)[C@@H]3CCCCN3)cc2)cn1` was 1.11%. For `CCS(=O)(=O)N1CCC2(CC1)CC(COC)N(c1ncccn1)C2` (stereo not given), the INHIBITION was found to be 65.6%. As to `CN(Cc1ccccc1)CC1(O)CCCN(Cc2ccc(F)cc2)C1=O` (stereo not given), the INHIBITION is reported as 31.1%.

Take `Cc1cccc2c1nc1n2[C@@H](CNC(=O)Cc2ccccc2)COC1`: the INHIBITION was determined as -33.8%. The value for `CCCc1nc(CNC(C)Cn2cccn2)cs1` (stereo not given) was -31.5%. The value for `CN(Cc1ccco1)[C@@H]1CN(Cc2ccoc2)C[C@@H]2CCCO[C@@H]21` was 41.3%; that for `O=C(COc1ccc(F)cc1)N1CCCSCC1CN1CCOCC1` (stereo not given) was 25.3%. Turning to `CN1CCCN(Cn2nc(-c3ccccc3F)ccc2=O)CC1`, the INHIBITION was found to be 18.2%. The value for `CC(C)Nc1ncnc2c1CCN(C(=O)c1ccncc1F)CC2` was 53.5%; that for `COC(=O)CCn1ccc(=O)c2cc(OC)ccc21` was -80.3%.

As to `COCc1ccc(C(=O)N2CCC(c3cc4ncc(C)nc4[nH]3)C2)cc1` (stereo not given), the INHIBITION turned out to be 20.8%.

In the case of `CCO[C@H]1C[C@@H](O)C12CCN(C1CCN(c3ccccc3)CC1)CC2`, the INHIBITION is reported as 25.8%.

Turning to `Cc1cc(CNC(=O)C(c2ccc(F)cc2)N(C)C)n[nH]1` (stereo not given), the INHIBITION was determined as 37.3%.

`Cc1ccc(CN2CCC3(CC2)CC3CN(C)Cc2cccnc2)o1` (stereo not given): the INHIBITION is on record as -24.9%. Turning to `O=C1NCC[C@]12CN(Cc1nccs1)C[C@H]2c1ccccc1`, the INHIBITION is given as 45.8%.

As to `CC(=O)c1c(O)n(C)c2ccc(C)cc12`, the INHIBITION amounted to -10.5%. The value for `CCOCCCC(=O)N(C)C(c1cccc(F)c1)c1ccccn1` (stereo not given) was -18%; that for `CS(=O)(=O)N[C@@H]1CN(Cc2ccccc2)C[C@@H]2CCCO[C@@H]21` was -57.7%; that for `OC1(CNCc2noc(Cc3ccccc3)n2)CCCNC1` (stereo not given) was 26%. As for `C=C(C)COc1cccc(C(=O)NCCCc2nnn[nH]2)c1`, the INHIBITION was 9.41%. The value for `CN1CCC(Cc2noc(CC3CC3)n2)CC1` was 48.8%; that for `CN(C)c1cnn(CC(=O)N2CCN(Cc3cccs3)CC2)c(=O)c1` was 65.7%. The result for `COc1ccc(C(=O)NCC(c2cccn2C)N2CCN(C)CC2)cc1` (stereo not given) reads 6.83%; that for `Nc1nc2c(c(N3CCSCC3)n1)CCN(Cc1ccccn1)CC2`, 66.5%; that for `CCc1cnc(CN2CCC(N(C)Cc3noc(C)n3)C2)o1` (stereo not given), 13.6%.

On to `CS(=O)(=O)c1cccc(C(=O)NCCCN2CCc3ccccc3C2)c1`, for which the INHIBITION was 56.4%. The result for `N#Cc1csc(CNCCOc2ccc(Cl)cn2)c1` reads 4.35%; that for `c1cc(C2CCN(c3cncnc3)CC2)ccn1`, 39.6%; that for `COCC1CN(S(=O)(=O)N(C)C)Cc2cnn(CC3CCCC3)c21` (stereo not given), -17.1%. As to `Cc1nc(N2CCCN(c3ncccn3)CC2)c2cnn(C)c2n1`, the INHIBITION was -9.29%. The value for `CCc1nc(C2CCCN2C(=O)c2cc[nH]n2)no1` (stereo not given) was 58.5%; that for `Cn1ccnc1C(=O)N[C@@H]1CN(Cc2cccs2)[C@@H]2CCCO[C@@H]21` was 22.2%. The result for `CC(C)c1noc(CN(C)C(c2ccc(F)cc2)c2cccnc2)n1` (stereo not given) reads 38.6%; that for `CCn1ccnc1CN1CCCN(C(=O)c2cc(C)nn2CC)CC1`, 32.3665%. Take `CC(O)C1CCN(Cc2cnc3c(-c4ccccc4)cnn3c2)CC1` (stereo not given): the INHIBITION was 63.6%. The value for `O=C(O)COc1ccc(CN2CCCC(Cc3cccnc3)C2)cc1` (stereo not given) was 1.62%; that for `CCC(CC)C(=O)N1CCC2(C1)CN(c1ccccc1)C(=O)CN2C` (stereo not given) was 28.4%; that for `NC1(C(=O)NCCC2CN(Cc3ccco3)CCO2)CCCC1` (stereo not given) was 20%. The result for `COC(=O)c1ccc(NC(=O)CCNCc2ccco2)cc1` reads 36.5%; that for `CCCN1CCCC1c1ccc(C(=O)N2CCOCC2)s1` (stereo not given), 42.1%; that for `Cn1cnnc1C1CCN(C(=O)c2cc(-c3ccccc3)on2)CC1`, 51%. The result for `Cc1ccc(C(=O)NCCC2CN(c3cnn(C)c(=O)c3)CCO2)s1` (stereo not given) reads 24.7%; that for `Cc1cc(Cc2ccccc2F)cc(C2CCCNC2)n1` (stereo not given), 36.9%; that for `Nc1cc2c(nn1)CCN(C(=O)C1CCc3ccccc31)C2` (stereo not given), 17.4%. On to `CN(C)C[C@H]1C[C@@H]2CN(C(=O)c3ccno3)C[C@@H]2O1`, for which the INHIBITION is recorded as 34.9%. The result for `Cc1cc(C)c(C#N)c(NCCSc2nncn2C)n1` reads 7.45%; that for `c1cnn(CCNCc2cnc(N3CCCC3)nc2)c1`, -1.04%; that for `COCCC(=O)N1CCC2(CCCN2Cc2cccc(Cl)c2)C1` (stereo not given), 47.9%.

Take `Cc1cnn(CC2CCCN2CC(=O)Nc2nccs2)c1` (stereo not given): the INHIBITION was -12.1%. Turning to `Cc1ccc2c(c1)c(CNC(=O)C1CC(=O)N(C3CC3)C1)nn2C` (stereo not given), the INHIBITION is given as -6.34%. With `CN(C)C(=O)c1n[nH]c2c1CN(Cc1nccs1)CC2`, the INHIBITION was 88%.

Regarding `Cc1cccc2c1OCCCC2NCc1nnc2n1CCCCC2` (stereo not given), the INHIBITION was determined as 86.8%. For the compound `O=S(=O)(NC[C@H]1OC[C@@H](NCc2cccs2)[C@@H]1O)c1ccccc1`, the INHIBITION is recorded as 51%. Turning to `CC(C)[C@H]1CN(Cc2ccccn2)C[C@@H]1NC(=O)CC1CCC1`, the INHIBITION is given as 41.8%. `CCC(CO)NC(=O)c1ccc2ccc(N(C)CC3CC3)n2c1` (stereo not given): the INHIBITION worked out at -24.3%.

On to `Cc1cccc(-n2ncc3c2CCCC3NCC(C)(C)CO)c1C` (stereo not given), for which the INHIBITION is reported as 58.5%. The value for `Cc1cc(C)n(CCCN(C)Cc2cn[nH]c2-c2ccc(F)cc2)n1` was 14%; that for `O=C(NCc1cccnc1N1CCCCC1)c1ccc2c(c1)OCO2` was -1.85%. The result for `CC(C)COCC(NC(=O)c1cnccn1)c1ccco1` (stereo not given) reads -26.6%; that for `CC(C)(C)c1nnc(CN2CCOC(Cn3cccn3)C2)o1` (stereo not given), 59.7%. Regarding `Cc1cccc(C)c1Nc1noc2c1CN(C(=O)c1ccnn1C)CC2`, the INHIBITION is reported as 45.5%. The value for `CC(NCc1c(C(C)C)nn(C)c1N1CCOCC1)C(=O)N(C)C` (stereo not given) was 19.45%; that for `CN(C)c1cc(N(C)Cc2cc(C(C)(C)C)n[nH]2)ncn1` was -82.7%.

Turning to `CN1C(=O)CC(c2ccccc2)C12CCN(CC1CC1)CC2` (stereo not given), the INHIBITION was determined as -40.5%. On to `CC(=O)c1cnc(NCCN2CCCC(c3ccccc3)C2)nc1C` (stereo not given), for which the INHIBITION is given as 23.3%. The result for `Cc1csc(N2CCN(Cc3nnsc3Cl)CC2C)n1` (stereo not given) reads 45.2%; that for `O=C(CCCC(=O)NCc1cccc(Br)c1)NCCN1CCCC1`, 17.5%; that for `O=C(CC1CC1)N1C[C@@H]2CCN(c3cccnc3)C[C@@H]2C1`, 19.8%.

Consider `CCOC(=O)CN1CCC(C(=O)c2cc(F)ccc2F)CC1`, for which the INHIBITION was found to be 32.6%. The value for `CCCc1nnc(NC(=O)N2CCCC(NC(C)=O)C2)s1` (stereo not given) was 17%; that for `c1ccc(OCc2nnc3n2CCN(Cc2ccco2)C3)nc1` was 24.9%. Turning to `NC(=O)C(NC1CCN(Cc2ccc(F)cc2)CC1)c1ccccc1` (stereo not given), the INHIBITION is on record as -106%. Turning to `CCN(CC(=O)N(C)C)C(=O)c1nc(C)n(-c2ccccc2Cl)n1`, the INHIBITION was found to be -28.7%.

Take `CCS(=O)(=O)N(C)CCCNC(=O)c1cc(Cl)cc2cccnc12`: the INHIBITION is on record as 37.9%.

Turning to `CC(NC(=O)NCc1c(F)cccc1Cl)(C(=O)O)c1ccco1` (stereo not given), the INHIBITION is reported as 14.1%. The value for `Cc1nc(C)n(C2CCCN(C(=O)c3ccc4[nH]nnc4c3)C2)n1` (stereo not given) was 21.9%.

Regarding `O=C(O)Cc1cccc(-n2ccnc2-c2ccc(Cl)s2)c1`, the INHIBITION stood at 53.3%. Take `CNC(=O)c1c[nH]nc1C1CCCN1c1ncccn1` (stereo not given): the INHIBITION is given as 23.9%. Consider `CCC(Nc1nc(CCN)nc2ccccc12)c1cc(C)ccn1` (stereo not given), for which the INHIBITION is -1.25%. As to `O=C(CCn1c(C(F)(F)F)cc2cccnc21)N1CCCC1`, the INHIBITION was 12.3%. The value for `CCc1c(C)nc2ccccc2c1N1CCC(C(=O)NC)CC1` was 52.2%.
